Laboratory results taken from PMC4336329 (PLoS ONE, 2015).
Among all 310,000 compounds or so, about 14,000 (4.5%) showed an effect of 50% or more. The effect is printed as a negative number. This is one part of a sample in which strong results are shown more often than they occur.
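Further: peak tail current of the secondary pulse compared with the same well before compound.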

What follows are molecules tested against human ether-à-go-go-related gene (hERG) potassium channel (human, UniProt Q12809) (assay: primary screen, population patch clamp on CHO cells stably expressing hERG; higher = less effect of the substance).
Chain of human ether-à-go-go-related gene (hERG) potassium channel (Q12809 whole entry, looked up): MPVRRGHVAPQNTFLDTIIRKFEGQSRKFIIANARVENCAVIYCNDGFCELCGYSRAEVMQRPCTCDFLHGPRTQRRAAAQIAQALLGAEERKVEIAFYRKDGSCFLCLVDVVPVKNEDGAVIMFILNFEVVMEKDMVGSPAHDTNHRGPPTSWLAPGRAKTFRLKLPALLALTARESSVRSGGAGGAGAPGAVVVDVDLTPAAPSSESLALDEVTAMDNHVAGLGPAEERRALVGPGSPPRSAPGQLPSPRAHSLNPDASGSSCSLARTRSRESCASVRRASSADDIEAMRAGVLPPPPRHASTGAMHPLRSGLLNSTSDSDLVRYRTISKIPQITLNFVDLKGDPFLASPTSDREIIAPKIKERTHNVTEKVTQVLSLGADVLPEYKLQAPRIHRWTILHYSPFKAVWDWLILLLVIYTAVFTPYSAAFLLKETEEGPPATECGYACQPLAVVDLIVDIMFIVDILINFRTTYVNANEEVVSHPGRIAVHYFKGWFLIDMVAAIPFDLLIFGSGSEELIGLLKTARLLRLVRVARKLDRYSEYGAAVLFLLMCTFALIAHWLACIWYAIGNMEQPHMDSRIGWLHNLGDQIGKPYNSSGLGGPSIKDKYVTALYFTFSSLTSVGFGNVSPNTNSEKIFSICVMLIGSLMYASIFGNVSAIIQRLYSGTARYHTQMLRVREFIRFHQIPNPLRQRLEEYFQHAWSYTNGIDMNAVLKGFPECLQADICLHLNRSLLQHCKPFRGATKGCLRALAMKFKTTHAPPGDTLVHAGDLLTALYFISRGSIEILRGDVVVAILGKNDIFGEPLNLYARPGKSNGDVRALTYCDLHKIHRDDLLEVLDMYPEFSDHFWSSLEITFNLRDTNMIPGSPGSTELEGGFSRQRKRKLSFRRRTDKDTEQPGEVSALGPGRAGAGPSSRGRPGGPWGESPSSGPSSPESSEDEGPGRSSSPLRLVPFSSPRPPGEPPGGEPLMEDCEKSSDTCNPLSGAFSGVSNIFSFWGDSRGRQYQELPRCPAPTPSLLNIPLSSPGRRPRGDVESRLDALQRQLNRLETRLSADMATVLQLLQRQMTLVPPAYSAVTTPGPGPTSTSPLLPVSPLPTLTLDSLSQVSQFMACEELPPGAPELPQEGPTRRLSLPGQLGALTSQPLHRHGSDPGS
In the case of `C/C(NC(=O)c1ccccc1F)=C1\C(=O)C[C@@H]2[C@H]1C2(C)C`, the “hERG current change (%, negative = inhibition) at 10uM” value is reported as -14.4%.
In the case of `CC(=O)N/N=C(\C)c1ccc2c(c1)OCCO2`, the “hERG current change (%, negative = inhibition) at 10uM” value is reported as 11%.
For `O=C(c1ccccc1)N1N=C(c2ccc(F)cc2)CC1(O)C(F)(F)F` (stereo not drawn), the “hERG current change (%, negative = inhibition) at 10uM” value was -5.31%.
`CSc1ncc(CN2CCCC(C(=O)Nc3ccc(-c4ccco4)cc3)C2)cn1` (stereo not drawn) was tested, and the “hERG current change (%, negative = inhibition) at 10uM” value was 11.1%.
With `O=C(NCc1cccnc1)c1cccs1` the “hERG current change (%, negative = inhibition) at 10uM” value was 11.7%.
For `CCCOc1ccc(C2(C(=O)O)CCCC2)cc1`, the “hERG current change (%, negative = inhibition) at 10uM” value was 6.16%.
`O=c1[nH]c(-c2ccc(Cl)cc2)cs1` was tested, and the “hERG current change (%, negative = inhibition) at 10uM” value was 9.25%.
`O=C(C1CCCCN1S(=O)(=O)c1ccccc1)N1CCCCC1` (stereo not drawn) was tested, and the “hERG current change (%, negative = inhibition) at 10uM” value was -1.03%.
In the case of `Cc1cccc(NC(=O)c2cc([N+](=O)[O-])ccc2NCC2CCCO2)n1` (stereo not drawn), the “hERG current change (%, negative = inhibition) at 10uM” value is reported as -80.9%.
In the case of `Cc1cc(C)n(-c2nc3ccccc3c(=O)n2OCCOc2ccccc2)n1`, the “hERG current change (%, negative = inhibition) at 10uM” value is reported as -1.88%.
`Cc1c(Cl)cccc1NC(=O)CN1CCC(NC(=O)C2CCCCC2)CC1` was tested, and the “hERG current change (%, negative = inhibition) at 10uM” value was -0.0286%.
`Cc1cc(C)nc(N(C#N)CN2C(=O)c3ccccc3S2(=O)=O)n1` was tested, and the “hERG current change (%, negative = inhibition) at 10uM” value was 0.542%.
For `COc1ccc(CN2CCCC(C(=O)N(C)Cc3ccccc3)C2)cc1OC.O=C(O)C(=O)O` (stereo not drawn), the “hERG current change (%, negative = inhibition) at 10uM” value was -71.1%.
`O=[N+]([O-])c1ccc(N2CCCC2)c2ncccc12` was tested, and the “hERG current change (%, negative = inhibition) at 10uM” value was 8.6%.
`COc1ccc(C(C)NC(=O)CCc2ccccc2)cc1` (stereo not drawn) was tested, and the “hERG current change (%, negative = inhibition) at 10uM” value was 10%.
For `O=C(CCS(=O)(=O)c1ccc(F)cc1)Nc1nc(-c2ccccn2)cs1`, the “hERG current change (%, negative = inhibition) at 10uM” value was -12.6%.
For `Cc1cc(/C=C2/SC(=O)N(CC(=O)N3CCCC3)C2=O)c(C)n1C`, the “hERG current change (%, negative = inhibition) at 10uM” value was -5.16%.
With `O=C(CSC1=NCCS1)Nc1ccnc2ccccc12` the “hERG current change (%, negative = inhibition) at 10uM” value was -5.91%.
`CC(C)Cc1ccc(C(C)C(=O)Nc2nccs2)cc1` (stereo not drawn) was tested, and the “hERG current change (%, negative = inhibition) at 10uM” value was -1.33%.
For `Cc1ccn2cc(-c3cccc(NC(=O)C(C)C)c3)nc2c1`, the “hERG current change (%, negative = inhibition) at 10uM” value was 3.3%.
With `O=C1NC(Cc2c[nH]c3ccccc23)C(=O)N1c1ccc(F)cc1` (stereo not drawn) the “hERG current change (%, negative = inhibition) at 10uM” value was 12.4%.
In the case of `CC(C)(C)OC(=O)NC(Cc1ccccc1)C(=O)O` (stereo not drawn), the “hERG current change (%, negative = inhibition) at 10uM” value is reported as -50.5%.
With `COC(=O)c1ccc(OC(C)C(=O)c2ccc(C)cc2)cc1` (stereo not drawn) the “hERG current change (%, negative = inhibition) at 10uM” value was -21.5%.
In the case of `O=C(NC1CCCCCC1)C1CCN(S(=O)(=O)c2c(Cl)cccc2Cl)CC1`, the “hERG current change (%, negative = inhibition) at 10uM” value is reported as 11.6%.
`COc1cc(C(C)=O)ccc1OCC(O)CN1CCN(c2ccc(C)cc2C)CC1` (stereo not drawn) was tested, and the “hERG current change (%, negative = inhibition) at 10uM” value was -58.3%.
For `CN(C)S(=O)(=O)c1cccc(NC(=O)COC(=O)c2ccc3c(c2)OCO3)c1`, the “hERG current change (%, negative = inhibition) at 10uM” value was -19.4%.
With `CCN1CCC2(CCN(C(=O)c3cc(COc4cc(C)ccc4C)on3)C2)C1` (stereo not drawn) the “hERG current change (%, negative = inhibition) at 10uM” value was -54.8%.
For `O=C(Nc1cnc2ccccn2c1=O)c1ccc(Cl)cc1`, the “hERG current change (%, negative = inhibition) at 10uM” value was -23%.
For `COc1ccc(CC(=O)N2CCN(c3ccccn3)CC2)cc1OC`, the “hERG current change (%, negative = inhibition) at 10uM” value was 8.9%.
For `CC(C)CN1CCN(Cc2ccc(C(F)(F)F)cc2)CC1CCO` (stereo not drawn), the “hERG current change (%, negative = inhibition) at 10uM” value was -56.6%.
In the case of `CCN1C(=O)/C(=C/C=C2\C=CN(CC)c3ccccc32)SC1=S`, the “hERG current change (%, negative = inhibition) at 10uM” value is reported as -4.57%.
`CCC(NC(=O)c1ccccc1NC(=O)c1ccccc1)C(=O)OC` (stereo not drawn) was tested, and the “hERG current change (%, negative = inhibition) at 10uM” value was 11.3%.
For `CC(Cc1cccs1)NC(=S)Nc1ccc(Cl)cc1` (stereo not drawn), the “hERG current change (%, negative = inhibition) at 10uM” value was 14.6%.
For `O=C(COC(=O)CNC(=O)c1ccc(Cl)cc1)Nc1ncc(C(F)(F)F)cc1Cl`, the “hERG current change (%, negative = inhibition) at 10uM” value was -31.8%.
`O=C(CSc1nc(-c2ccc(F)cc2)cc(C(F)(F)F)n1)NCc1ccco1` was tested, and the “hERG current change (%, negative = inhibition) at 10uM” value was 10.2%.
In the case of `Cc1cc(=O)n2nc(N3CCC(C(=O)NC(C)c4ccccc4)CC3)sc2n1` (stereo not drawn), the “hERG current change (%, negative = inhibition) at 10uM” value is reported as 5.85%.
In the case of `O=C(NCCc1ccccc1)C(=O)Nc1ccc([N+](=O)[O-])cc1`, the “hERG current change (%, negative = inhibition) at 10uM” value is reported as -2.37%.
For `COc1cccc2sc(N(CCCN(C)C)C(=O)c3sc4ccccc4c3Cl)nc12.Cl`, the “hERG current change (%, negative = inhibition) at 10uM” value was -24.6%.
For `COc1ccc(-n2c(=O)c3c4c(sc3n(CC(=O)NCc3ccco3)c2=O)CCC4)c(OC)c1`, the “hERG current change (%, negative = inhibition) at 10uM” value was -4.75%.
`CCOC(=O)C[C@H]1c2ccccc2S(=O)(=O)N1C1CC1` was tested, and the “hERG current change (%, negative = inhibition) at 10uM” value was 5.78%.
In the case of `CCC(=O)N1N=C(c2ccccc2)CC1c1ccc([N+](=O)[O-])cc1` (stereo not drawn), the “hERG current change (%, negative = inhibition) at 10uM” value is reported as -53.4%.
`CC1CN(CCOc2ccc(F)cc2)CC(C)O1.O=C(O)C(=O)O` (stereo not drawn) was tested, and the “hERG current change (%, negative = inhibition) at 10uM” value was 6.81%.
With `COc1ccc(CN(CCCN2CCOCC2)C(=O)Nc2ccccc2)cc1OC` the “hERG current change (%, negative = inhibition) at 10uM” value was -10.9%.
With `O=C(CSc1nnc(NC(=O)C2CC2)s1)Nc1ccc(F)cc1` the “hERG current change (%, negative = inhibition) at 10uM” value was 12.5%.
In the case of `CCOc1ccc(/C=N/Nc2nc(N3CCCC3)nc(N3CCCC3)n2)cc1OC`, the “hERG current change (%, negative = inhibition) at 10uM” value is reported as -12%.
